Data from PubChem BioAssay (NCI).
“And” between values parts separate entries of the source, which are not always exact repeats. Equal values may be shown once. This is part of a sample that, as a whole, favours compounds with a hit. Of some 83,000 tested, about 20% had one in any assay.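 Values shown are percent growth following 48 h exposure of cells in 96-well plates to a single concentration of compound; below 10 was considered active.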 The source made the active and inactive calls.

Each compound was assayed on MDA-MB-468 breast (assay: NCI-60 one-dose screen, 48 h (100 = growth as untreated, 0 = no growth, -100 = all killed)). Settings: 10 µM unless noted.

SMILES | growth
Cc1cccc(CC(=O)c2ccccc2)n1 | 92.8% (inactive)
O=C(c1c[nH]c(=O)c(-c2ccccc2)c1)c1ccccc1O | 80.8% (inactive)
COc1cc(OC)c(/C=C/S(=O)(=O)Cc2ccc(OC)c(N)n2)c(OC)c1 | 13.5% (inactive)
CCN(CC)C(=O)C1(C)CCCC2(C)c3cc(OC(C)=O)ccc3CCC12 (stereo not given) | 56.9% (inactive)
CC(O)CN1CCCCC1 (stereo not given) | 104% (inactive)
CC(=O)Nc1ccc(Sc2ccc(NC(C)=O)cc2)cc1 | 100% (inactive)
Cn1c(=O)c2[nH]c(CCCc3nc4c([nH]3)c(=O)n(C)c(=O)n4C)nc2n(C)c1=O | 103% (inactive)
O=C(Nc1ccc(Cl)c(Cl)c1)Nc1ccccc1O | 0.995% (active)
S=c1nc(-c2ccccn2)c(-c2ccccn2)n[nH]1 | 108% (inactive)
Fc1ccc([C@@H]2CCNC[C@H]2COc2ccc3c(c2)OCO3)cc1 | 36.1% (inactive)
COc1ccc2nc3cc(Cl)ccc3c(NCCN)c2c1 | -61.6% (active)
N#Cc1c(N)nc(-c2cc(F)cc(C(F)(F)F)c2)nc1-c1ccccc1F | 62.8% (inactive)
c1ccc2sc(SSN3CC4CCC(CC4)C3)nc2c1 | 122% (inactive)
Oc1[nH]c2ccc(Cl)cc2c1/C=c1/ccc2c(c1)N=C(c1cccs1)N=2 | 55.2% (inactive)
O=C(/C=C/C12c3ccccc3C(c3ccccc31)C1C(=O)NC(=O)C12)c1ccccn1 (stereo not given) | -13.1% (active)
CCC(OC(=O)CC(C)C)c1ccccc1 (stereo not given) | 99.3% (inactive)
N=C(N)Sc1cccc[n+]1[O-] | 62.4% (inactive)
CCOC(=O)Nc1ccc(-c2nc(-c3cccc(O)c3)c(-c3ccnc(Br)c3)[nH]2)cc1 | 10.7% (inactive)
CC[C@H](CC[C@@H](C)[C@H]1CC[C@H]2[C@@H]3CC(=O)C4=CC(=O)/C(=C/c5ccc([N+](=O)[O-])cc5)C[C@]4(C)[C@H]3CC[C@]12C)C(C)C | 104% (inactive)
CC(C)(C)c1ccc(S(=O)(=O)O)s1 | 109% (inactive)

SMILES | growth
COc1ccc(C2C=C(c3ccc(N)cc3)N=C3SC=CN32)cc1OC (stereo not given) | 101% (inactive)
O=C(NNc1ccccc1)c1ccccc1 | 87.1% (inactive) and 103% (inactive)
CCCCCCCCCC(C)NC(=O)CCl (stereo not given) | 95.4% (inactive)
O=C1c2cc(Cl)ccc2Oc2cc([N+](=O)[O-])ccc2N1c1ccc(F)cc1F | 91.6% (inactive)
Nc1ccc(N=Nc2ccccc2)cc1[N+](=O)[O-] | -6.35% (active)
C=CCn1c(SCC(=O)Nc2cccc(C(=O)/C=C/c3ccc(Cl)cc3)c2)nc2ccccc2c1=O | 107% (inactive)
Clc1ccc(C2=NN(c3ccccc3)[C@H](c3cn(-c4ccccc4)nc3-c3ccccc3)C2)cc1 | 109% (inactive)
Nc1nc(-c2ccccc2)c(CCCOc2ccc(NC(=O)CBr)cc2)c(=O)[nH]1 | 104% (inactive)
COc1cc(Cc2cc(-c3ccccc3)n[nH]c2=O)cc(OC)c1OC | 29% (inactive)
Cc1ccc[n+](CCC(N)=O)c1 | 108% (inactive)
COc1cccc(-c2nc3sccn3c2-c2ccnc(NCCCNS(=O)(=O)c3cccc(F)c3)c2)c1 | 8.57% (active)
O=[N+]([O-])c1ccc(Cl)c(-c2cc(CCCCO)on2)c1 | 98.3% (inactive)
CC(C)(C)CC(C)(C)Nc1c(-c2ccc(C(F)(F)F)cc2)nc2cnccn12 | 100% (inactive)
CCC/C(=N\NC(N)=O)C(OC)OC | 103% (inactive)
COc1cc2c(cc1OC)C(=O)OC2 | 97.1% (inactive)
COc1ccc(C(=O)C(O)c2ccc(OC)cc2)cc1 (stereo not given) | 101% (inactive) and 96.3% (inactive)
COc1cc(/C=C/C(=O)c2ccc(NC(=O)CSc3nnc(-c4ccc(Cl)cc4)n3-c3ccccc3)cc2)cc(OC)c1OC | 72.9% (inactive)
NC(=O)NNC(=O)c1ccccc1 | 110% (inactive)
N#CC1=C(N)Oc2c(sc3c(Br)cccc23)C1c1ccc(Cl)cc1 (stereo not given) | 1.22% (active)
NC[C@@H]1O[C@H](O[C@@H]2[C@@H](CO)OC(O[C@@H]3[C@@H](O)[C@H](N)C[C@H](N)[C@H]3OC3O[C@H](CN)[C@@H](O)[C@H](O)[C@H]3N)[C@@H]2O)[C@H](N)[C@@H](O)[C@@H]1O (stereo not given in full) | 110% (inactive)
